From PubChem
Shown are actives, neighbours in structure and some others; about 3.2% of the full set was active somewhere.
RE007 growth inh = less growth of the S. pombe RE007 Vpr strain | S. pombe RE007 Vpr strain, BacTiter-Glo ATP luminescence, 24 h | Potency, µM (highest dose often 92.2 µM), for the others: top-dose activity change, negative = less growth, most hits filed as inhibitors | 360,000 tested, 0.21% active; active means well fitted falling curve with a large enough effect; inconclusive means small, poorly fitted or top-dose-only effect; inactive means no such curve, though single readings can be large or run the other way; further: nearly all actives have a fitted effect of over 50% in size
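Fission yeast strain RE007, carrying one chromosomally integrated HIV-1 vpr copy, was seeded at OD 0.01 in PMG+AL medium with 23 nL pinned compound. After 24 h at 30 °C and 99% humidity, viability was read by BacTiter-Glo luminescence.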
TbPYK inhibitor = T. brucei pyruvate kinase inhibition | Potency, µM (doses to about 76.8 µM), inactives show at the highest dose activity, negative = inhibition, hits mostly inhibitors | TbPYK enzyme, Kinase-Glo Plus ATP luminescence, 45 min | Q57TT1 | 410,000 tested, 0.12% active; further: nearly all actives have a fitted effect of over 50% in size
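TbPYK + substrate in 50 mM TEA pH 7.2, 100 mM KCl, 10 mM MgCl2, 0.05% BSA, 0.01% Tween-20; cpd pinned; ADP 130 uM final; 45 min RT; Kinase-Glo Plus 10 min; luminescence endpoint.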
LmPK inh = blocks Leishmania mexicana pyruvate kinase activity | Q27686 | 290,000 tested, 0.37% active | AID 1721 | purified LmPK, Kinase-Glo ATP luminescence, 1 h | Potency, µM (top dose mostly 57.5 µM), without a hit: at the highest dose activity change, negative = inhibition, usual class: inhibitors
Target sequence (Q27686 whole entry, looked up): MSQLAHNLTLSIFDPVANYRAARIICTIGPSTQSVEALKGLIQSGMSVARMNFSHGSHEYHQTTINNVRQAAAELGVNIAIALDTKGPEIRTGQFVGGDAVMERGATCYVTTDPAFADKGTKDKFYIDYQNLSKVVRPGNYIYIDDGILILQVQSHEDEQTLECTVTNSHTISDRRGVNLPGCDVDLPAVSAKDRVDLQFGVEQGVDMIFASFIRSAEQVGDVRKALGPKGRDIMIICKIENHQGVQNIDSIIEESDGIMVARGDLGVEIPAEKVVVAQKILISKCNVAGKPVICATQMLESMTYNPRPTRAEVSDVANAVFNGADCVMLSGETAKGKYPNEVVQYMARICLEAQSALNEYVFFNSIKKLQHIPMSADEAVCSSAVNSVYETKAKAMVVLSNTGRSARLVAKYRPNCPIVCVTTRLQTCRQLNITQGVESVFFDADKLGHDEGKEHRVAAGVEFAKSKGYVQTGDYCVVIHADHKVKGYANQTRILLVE
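Kinase-Glo luminescence read after 1 h RT reaction of 0.1 nM LmPK with 0.5 mM PEP and 0.1 mM ADP. Activity scaled between uninhibited and enzyme-free controls.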
Sm TGR block = S. mansoni TGR enzyme inhibition | Q962Y6 | purified TGR, DTNB reduction, TNB absorbance 405 nm | Potency, µM (doses to about 114 µM), for the others: top-dose activity change, negative = inhibition, most hits filed as inhibitors | 360,000 tested, 3% active | AID 485364; further: nearly all actives have a fitted effect of over 60% in size
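Kinetic colorimetric format: TGR-catalysed, NADPH-driven DTNB reduction monitored via TNB absorbance. Enzyme dispensed at 20 nM; compound exposure 15 min at room temperature before reaction start.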
AMA1-RON2 inh = inhibitors of Plasmodium falciparum AMA1-RON2 interaction. AlphaScreen AMA1-biotinylated RON2 peptide binding. 360,000 tested, 0.2% active. Potency, µM (top dose mostly 58.2 µM), for the others: top-dose activity change, negative = inhibition, actives largely listed as inhibitors;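 further: 0% = vehicle wells and -100% = peptide control; nearly all actives have a fitted effect of over 45% in size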
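AMA1 (3D7) with his tag at 25 nM final met compounds first, then biotinylated RON2 peptide at 25 nM; detection used donor plus acceptor beads, 10 µg/mL apiece, read by AlphaScreen after 30 min at room temperature.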
* hit, by the source's call; u = inconclusive; x = no result given; [ ] = another dose, or the depositor's remark. Unless noted, the call rests on the fitted dose curve; in most records, active means well fitted curve in the direction sought with a large enough effect; inconclusive means small, poorly fitted or top-dose-only effect, or another doubt; inactive means no such curve, though single readings can be large; an effect the other way counts as inactive or inconclusive. Unless noted, on the % scale 0 is the no-effect control and ±100 the full control effect; potency means the concentration at half of the fitted maximal effect.

SMILES	RE007 growth inh	TbPYK inhibitor	LmPK inh	Sm TGR block	AMA1-RON2 inh
O=C1CC(N2CC=C(c3ccc(F)cc3)CC2)C(=O)N1c1ccc(F)cc1 (centres undefined)	u	0%	5%	14µM*	21%
COc1ccc(-n2nc(C(=O)N3CCN(c4cccc(C(F)(F)F)c4)CC3)c3c4ccccc4n(C)c3c2=O)cc1Cl	x	-17%	x	4%	x
S=c1[nH]nc(-c2ccc(Cl)cc2Cl)n1Cc1ccccc1	u	-27%	u	6%	63%
Cc1cc(C)nc(S/C=C/C(=O)c2ccc(F)cc2)n1	x	x	3%	0.71µM*	x
COc1ccc(NC(=S)NC(NC(=O)CF)C(Cl)(Cl)Cl)c([N+](=O)[O-])c1 (centres undefined)	0%	3%	5%	40µM*	-2%
CN(Cc1cc(=O)n2ccsc2n1)c1ccccc1	-11%	8%	-3%	19%	-1%
CC(/C=N/N1CCN(Cc2ccccc2)CC1)=C\c1ccccc1	-26%	4%	-1%	6%	13µM*
CC(=O)c1cccc(N(CC(=O)N2CCCC2)S(C)(=O)=O)c1	-2%	-2%	-1%	45µM*	-2%
COc1ccc(-n2c(-c3ccco3)n[nH]c2=S)cc1	-12%	u	u	u	38%
CSc1nnc(-c2ccccc2)c(-c2ccccc2)n1	-8%	-10%	4%	-5%	-5%
CCc1ccc(C(=O)/C=C/c2ccc([N+](=O)[O-])o2)cc1	-11%	-23%	-3%	3.2µM*	9%
CCOC(=O)c1sc(N2C(=O)c3oc4cc(C)c(C)cc4c(=O)c3C2c2ccc(C)cc2)nc1C (centres undefined)	x	-2%	x	20%	x
CNC(=S)Nc1cccc(C(=O)OC)c1	2%	2%	3%	32µM*	-19%
COc1ccc(-c2cn3nc(N4CCC(C(=O)Nc5ccc(C)cc5)CC4)sc3n2)cc1	x	-5%[15.4 µM]	x	2%	x
CNC(=S)N(Cc1ccco1)Cc1cc2cc3c(cc2[nH]c1=O)OCCO3	-10%	-16%	4%	14µM*	-12%
CCC(=O)NC(=S)Nc1cccc(NC(=O)CC)c1	10%	-5%	-4%	5%	-2%
O=C(NC(=S)Nc1ccc(S(=O)(=O)N2CCCC2)cc1)c1cccs1	1%	-9%	1%	18µM*	35%
CC(=O)N1C(C(=O)O)Cc2c([nH]c3ccccc23)C1(C)C (centres undefined)	-8%	-2%	-1%	-3%	-7%
S=c1[nH]nc(-c2ccc(Cl)cc2)n1-c1cccnc1	23%	u	11µM*	5%	20%
COc1cc(/C=C/C(=O)O)cc(S(=O)(=O)NCCCO)c1OC	-5%	-10%	0%	-3%	-3%
O=S(=O)(/N=C(\c1ccc(Cl)cc1)N1CCOCC1)c1ccccc1	12%	0%	0%	-4%	0%
CCN(CC)c1ccc2c(-c3ccc(S(=O)(=O)O)cc3S(=O)(=O)[O-])c3ccc(=[N+](CC)CC)cc-3oc2c1	u	-23%	u	-27%	14µM*
Cc1cc(O)c(C(c2cccc(Cl)c2)N2CCN(c3ccccc3)CC2)c(=O)n1Cc1ccco1 (centres undefined)	x	-1%	x	4µM*	x
Cc1cccc(OCCn2c(-c3ccc(Cl)cc3)nc3ccccc3c2=O)c1C	x	4%	x	6%	x
COc1cccc(-c2ccc(SCc3ccccn3)nn2)c1	-23%	-6%	14µM*	0%	-8%
SMILES	RE007 growth inh	TbPYK inhibitor	LmPK inh	Sm TGR block	AMA1-RON2 inh
Cc1ccccc1C(=O)NC1CCN(CC(=O)Nc2ccc(N(C)C)cc2)CC1	-2%	1%	10%	40µM*	3%
O=C(OCc1ccccc1F)c1ccc(-c2nnn(Cc3ccccc3)n2)cc1	x	1%	x	-10%	x
O=C(NCCc1ccc(Cl)cc1)c1ccc2c(c1)N(Cc1ccccc1)C(=O)CS2	x	4%	x	1%	x
CCC(Sc1nncn2c1cc1occc12)C(=O)Nc1ccc(C)c(Cl)c1 (centres undefined)	x	-3%	x	-9%	x
Cc1ccc(NC(=O)Cn2c(=O)n(Cc3ccccc3)c(=O)c3sc4ccccc4c32)cc1	x	2%	x	0%	x
N#CC(C#N)=C1C=CC=CN1/C(=C\c1ccccc1Cl)C(=O)c1ccccc1	-10%	u	-9%	0.28µM*	-8%
Cc1noc(C)c1S(=O)(=O)N1CCc2nc(-c3ccccc3)c3c(c2C1)CO[C@@H](C)C3	x	x	-1%[11.5 µM]	x	x
Brc1ccc(CSc2nnc(-c3ccccn3)n2Cc2ccco2)cc1	13%	-5%	-3%	40µM*	-4%
CC1(C)CC(NC(=S)Nc2ccc([N+](=O)[O-])cc2)CC(C)(C)N1	0%	-3%	1%	50µM*	-15%
CC(C)N1[N]C(=C2C=c3cc(O)ccc3=N2)c2c(N)ncnc21	x	6%	x	x	x
COc1ccc(C(=O)Nc2ccc(S(=O)(=O)Nc3nccnc3OC)cc2)cc1OC	5%	4%	0%	6%	8%
Nc1c(N(Cc2ccco2)C(=O)c2cccc(Cl)c2)c(=O)[nH]c(=O)n1Cc1ccccc1	0%	-1%	x	40µM*	5%
COC(=O)C(C(C)=O)C1c2ccccc2C=C(C)N1C(=O)OC (centres undefined)	x	x	-7%[11.5 µM]	x	x
COc1cccc(CNC(=O)CCC2CCCN(C(=O)c3ccccc3N(C)C)C2)c1 (centres undefined)	13%	7%	0%	79µM*	-12%
Cc1cccc(C(=O)NCC(=O)OCc2cc(=O)n3nc(CC(C)C)sc3n2)c1	x	-8%	x	-2%	x
Cc1ccc(Oc2nc3ccccn3c(=O)c2/C=C(\C#N)c2nc3ccccc3s2)c(C)c1	x	u	x	0%	x
Oc1ccc(/C=N/N=C/c2ccc(O)c(O)c2)cc1O	11%	-7%	-6%	u	u
C=Cc1ccc(Cn2ccn(-c3ccc(F)c(F)c3)c(=O)c2=O)cc1	x	2%	x	1%	x
O=C(O)Cn1nc(-c2ccccc2)oc1=O	23%	-13%	6%	4%	-2%
Cc1ccc(CN(Cc2cc3cc4c(cc3[nH]c2=O)OCCO4)Cc2nnnn2Cc2ccco2)cc1	0%	-11%	10%	11µM*	-8%
CN1C(=O)c2ccccc2Sc2ccc(NC(=O)N3CCN(c4ccc(F)cc4)CC3)cc21	x	0%	x	-21%	x
